The source of these data is PubChem BioAssay AID624305 (National Center for Advancing Translational Sciences (NCATS), 2012).

Inconclusive results are not listed. A number with no mark means an inactive call. Calls of active or inactive are those of the source. Calls follow the shape of the dose curve; as a rule, active = well fitted activation curve with a large enough effect; inconclusive = small, poorly fitted or top-dose-only effect; inactive = no such curve, though single readings can be large or run the other way.
Potency is read from the fitted curve at half-maximal effect.

The test is described as follows: qHTS assay for re-activators of p53 using a Luc reporter: Hit Validation. Also: nearly all actives have a fitted effect of over 75% in size. As to activation: 0% is about no effect. To be noted: p53-responsive luciferase reporter cells, luminescence, H1299 line expressing heat-sensitive Ala138Val p53; series mostly up to 46.1 µM; activation: at the top concentration. The method, boiled down:
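H1299 (p53-null) cells stably carrying p53-A138V and a BP100-luciferase reporter, 1000 cells/well, treated 24 h at 37 deg C. Compounds at several concentrations, 1:5 dilution; nocodazole control; luminescence read after 10 min with detection reagent.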
(In qHTS, concentration-response curves come from the screen itself.)
`Cc1ccc2nc(SCn3nnc4ccccc4c3=O)[nH]c2c1`: the Potency was 1.3 µM (active).

On to `COc1ccccc1-c1c(C)nn2c(C)c(C(C)=O)cnc12`, for which the “activation” value was -1.56%.

As for `O=C(c1cccs1)c1coc2ccc(O)cc12`, the Potency was 16.4 µM (active).

With `Cc1cccc(-n2c(O)c(C=Nc3ccccc3N)c(=O)[nH]c2=O)c1`, the “activation” value is 39.1%.

With `O=C1NCCCc2c1oc1ccc(O)cc21`, the activation was 41% [at 9.22 µM].

With `COc1ccc2cc3c(N)nn(C(=O)c4ccc(Cl)c([N+](=O)[O-])c4)c3nc2c1`, the “activation” value is -10.9%.

Take `COc1ccc(C(=O)N=c2nc3ccccn3s2)cc1`: the Potency was 0.092 µM (active).

Consider `COc1ccc(C(=O)C(CN2CCCC2)c2ccccc2)cc1` (stereo not drawn), for which the “activation” value was -30.7%.

In the case of `COCCn1c(SCC(=O)c2c(N)n(C3CC3)c(=O)[nH]c2=O)nnc1-c1cccc(C)c1`, the “activation” value was -7.81%.

For the compound `N/C(=N\OC(=O)c1ccccc1Cl)c1ccc(Cl)cc1`, the Potency was 9.2 µM (active).

For the compound `CCCN1CCC(=NNC(=O)CSc2cc(C)c(Br)cc2C)CC1`, the “activation” value is -9.9%.

For `COc1cccc(/C=N/Nc2ccc([N+](=O)[O-])cn2)c1O`, the Potency is 9.2 µM (active).

As to `CCOc1ccc(/C=N/NC(=O)CN2CCSCC2)cc1`, the “activation” value was -1.56%.

Regarding `CN(Cc1ccccc1)C(=O)CNC(=O)Cn1cnc2ccccc2c1=O`, the “activation” value was -2.08%.

With `c1ccc(-c2cn3c(n2)SCC3)cc1`, the Potency is 9.2 µM (active).

For the compound `Cc1cc(/C=N/Nc2ncnc(N)c2[N+](=O)[O-])c(C)n1-c1ccccc1`, the Potency is 0.092 µM (active).

With `CCN1CCc2c(sc(NC(=O)c3ccc(S(=O)(=O)N4CCCC4)cc3)c2C(=O)NC)C1`, the “activation” value was 8.85%.

As for `CC(Cc1ccccc1)NC(=O)c1ccc([N+](=O)[O-])cc1` (stereo not drawn), the Potency was 2.59 µM (active).
